# Screening data: PubChem BioAssay, Pan Lab, Icahn School of Medicine at Mount Sinai
# ROC1-CUL1 inh = blocks human RBX1-Cullin-1 di-ubiquitin formation; AID 1347404; in vitro K48 di-Ub FRET, acceptor:donor ratio, 45 min; P62877+Q13616; 140,000 compounds, 0.6% hits; inhibition, % at 10 µM; in the data active = inhibition above about 25%
# Target sequence (P62877 whole entry, looked up): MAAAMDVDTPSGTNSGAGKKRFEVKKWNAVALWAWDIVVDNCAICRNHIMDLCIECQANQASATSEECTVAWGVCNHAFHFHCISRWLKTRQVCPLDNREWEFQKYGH
# Target sequence (Q13616 whole entry, looked up): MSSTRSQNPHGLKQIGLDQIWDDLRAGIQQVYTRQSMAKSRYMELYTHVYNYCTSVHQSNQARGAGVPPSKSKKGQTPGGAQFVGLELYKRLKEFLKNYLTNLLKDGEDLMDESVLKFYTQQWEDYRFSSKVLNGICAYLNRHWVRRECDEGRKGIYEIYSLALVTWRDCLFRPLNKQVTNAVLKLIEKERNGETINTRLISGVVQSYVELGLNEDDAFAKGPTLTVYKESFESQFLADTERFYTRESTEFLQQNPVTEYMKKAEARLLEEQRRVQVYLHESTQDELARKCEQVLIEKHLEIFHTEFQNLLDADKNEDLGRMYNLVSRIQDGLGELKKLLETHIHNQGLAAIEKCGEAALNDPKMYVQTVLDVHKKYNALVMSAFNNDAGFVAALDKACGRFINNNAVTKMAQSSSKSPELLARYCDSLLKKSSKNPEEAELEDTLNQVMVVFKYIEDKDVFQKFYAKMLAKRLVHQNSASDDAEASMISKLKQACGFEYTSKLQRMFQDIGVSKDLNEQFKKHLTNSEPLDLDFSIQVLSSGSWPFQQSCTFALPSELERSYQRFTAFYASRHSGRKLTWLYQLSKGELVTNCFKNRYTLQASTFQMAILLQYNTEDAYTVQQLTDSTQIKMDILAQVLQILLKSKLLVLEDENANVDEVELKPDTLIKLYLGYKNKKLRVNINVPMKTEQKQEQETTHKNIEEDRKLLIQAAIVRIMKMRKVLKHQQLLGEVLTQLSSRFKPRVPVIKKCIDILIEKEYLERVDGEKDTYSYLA
# Numbers without * were called inactive. The full list was thinned out, with hits kept by preference.
SMILES,ROC1-CUL1 inh
O=C1NN(c2ccc(Cl)cc2)C(=O)/C1=C\c1cc(I)cc(I)c1O,-11
Cc1sc2ncn(/N=C/c3ccc(OC(F)F)cc3)c(=O)c2c1-c1ccccc1,-8
Cc1ccc(C(O)C#CC23CC4CC(CC(C4)C2)C3)o1 (configuration not stated),99*
Cc1cc(C(=O)N/N=C/C=C/c2ccco2)no1,3
COc1cc(C2C3=C(CC(C)(C)CC3=O)N(c3ncn[nH]3)C(=N)C2C#N)ccc1OCc1ccccc1 (configuration not stated),32*
COC(=O)CSc1nc2sc3c(c2c(=O)n1-c1ccccc1C)CCCC3,-13
CCc1nnc2c(-n3nc(C)cc3C)nc3ccccc3n12,5
O=C1NN(c2cccc(F)c2)C(=O)/C1=C\c1ccc(-c2ccc(C(=O)O)cc2)o1,6
O=C(c1ccc2c(c1)OCCO2)N1CCCC(CO)(CCOc2ccccc2)C1 (configuration not stated),7
N=C1OC2c3ccccc3CC1c1ccccc12 (configuration not stated),2
O=C1/C(=C/c2cccc(Cl)c2Cl)SC(=S)N1c1cccc(Cl)c1,-9
COc1cc(CNC2COc3c(cccc3OC)C2)c(Cl)cc1O (configuration not stated),-9
CN=C1CC=C(Br)C=C(C(=O)/C=C/c2ccc(Cl)cc2Cl)C1=O,4
Cc1ccccc1N1OC2C(=O)N(c3ccccc3Cl)C(=O)C2C1c1ccc(N(C)C)cc1 (configuration not stated),-7
COc1ccc(-c2noc(-c3ccc(N(C)C4CCOCC4)nc3)n2)cc1,11
O=C(Oc1ccccc1C(=O)Oc1ccccc1)c1ccccc1,2
Cc1ccc(N2NC(=O)/C(=C/c3ccccc3OCc3ccccc3)C2=O)cc1,7
O=C1NC(=S)S/C1=C/c1c(Cl)cc(Cl)c(O)c1Cl,28*
CC(=O)Oc1ccc(OC(C)=O)c2c1C1CCCCC1=C1CCCCC12 (configuration not stated),2
COc1cc(NCCCCCN)c2ncccc2c1,26*
O=C(c1coc(COc2cccc3cccnc23)n1)N1CC[C@@H]2CCCC[C@H]2C1,57*
C=CCOc1c(Br)cc(CNc2ccc(C(=O)O)cc2)cc1OCC,9
COc1ccc(CNc2nc3c(-c4cccc(F)c4)nnn3c3ccccc23)cc1,2
CCN1C(=O)C(C=Nc2ccc(C)cc2O)C(=O)N(CC)C1=O,-4
COc1cc(/C=C2\SC(=Nc3ccccc3Cl)NC2=O)ccc1OCC(=O)O,5
SMILES,ROC1-CUL1 inh
O=C(Cc1nc2cc(Cl)ccc2oc1=O)c1ccc(Cl)cc1,-1
Cc1ccccc1C(=O)OC1CCCCC1,-1
O=[N+]([O-])c1ccc(Sc2nc(-c3ccccc3)c(-c3ccccc3)[nH]2)nc1,-5
O=C(/C=C/c1ccco1)NCC12CC3CC(C1)CC(CNC(=O)/C=C/c1ccco1)(C3)C2,103*
CCCCN1C(=O)C(=O)N(c2ccccc2)C1=S,1
COc1ccc(/C=C/C(=O)Nc2ccc(C)c(Cl)c2)cc1OC,2
O=C1Nc2ccc(Br)cc2/C1=C\c1nc2ccccc2c(=O)n1-c1cccc(C(=O)O)c1,32*
CC(=O)n1c(=O)c2cc3ccccc3cc2c(=O)n1C(C)=O,6
O=C(Oc1ccc(C=Nc2cccc(-c3nc4ccccc4s3)c2)cc1)c1cccc2ccccc12,-6
Cc1cc(/C=C2\C(=O)NC(=O)N(c3ccc(Cl)c(Cl)c3)C2=O)c(C)n1-c1cccnc1,40*
COc1cc(C(c2c(C)[nH][nH]c2=O)c2c(C)[nH][nH]c2=O)ccc1OC(=O)c1ccccc1F,-19
COc1cnc2c(=O)n(C)c(=O)n(C)c2n1,2
CCCCCCSc1nc2sc3c(c2c(=O)n1-c1ccc(C)cc1)CCCC3,-8
O=C1NN(c2ccccc2)C(=O)/C1=C/c1cn(CCCOc2ccccc2)c2ccccc12,-3
COCCCNc1nc2c(c(=O)n(C)c(=O)n2C)n1Cc1ccccc1,0
O=C1c2ccccc2C(=O)C(O)(O)C1(O)O,100*
Cc1ccc(NC(=O)c2ccc(Cl)cc2Cl)c(S(=O)(=O)O)c1,96*
CCSc1nc2sc(C)c(C)c2c(=O)[nH]1,-7
Cc1ccc(NC(=O)c2c(N)sc3c2CCCCC3)c(C)c1,65*
CC(c1ccccc1)N1C(=O)c2ccc(C(=O)Nc3ccc(Br)cc3C(=O)O)cc2C1=O (configuration not stated),39*
CCOC(=O)C1(Cc2ccc(OC)cc2)CCN(C(=O)C(=O)c2ccccc2)CC1,4
Nc1nc(NN2CCCCC2)nc(-c2cc(Cl)ccc2O)n1,7
COC(=O)[C@@H]1CCCN1C(=O)c1cn(C/C=C/c2ccccc2)nn1,-3
CCOC1(OCC)C(c2ccccc2)C(C#N)(S(=O)(=O)c2ccccc2)C1(OCC)OCC (configuration not stated),5
O=C1Oc2cccnc2C(=O)C1C(c1ccc(Cl)cc1)C1C(=O)Oc2cccnc2C1=O (configuration not stated),38*
SMILES,ROC1-CUL1 inh
Cc1ccc(-c2nn3c(N)c(C=C4C=Nc5ccccc54)c(=O)nc3s2)cc1,2
CSc1ccc(CC2(CCC(=O)N(C)Cc3cccc(-n4nc(C)cc4C)c3)CCC(=O)N2)cc1 (configuration not stated),13
CCOc1cc(/C=C2\SC(=Nc3cccc(C(=O)O)c3)NC2=O)c(Br)cc1OCC(=O)Nc1ccc(C)cc1,97*
O=S(=O)(NCCC1=CCCCC1)c1ccc2ccccc2c1,-6
O=C1C(C2Nc3ccccc3C2=O)=Nc2ccccc21 (configuration not stated),0
COc1cc(/C=C2\C(=O)NN(c3ccccc3)C2=O)cc(OC)c1OC,-2
Cc1ccc(C2=NN3C(=N)/C(=C/c4cccc(OCc5ccc(F)cc5)c4)C(=O)N=C3S2)cc1,-7
Nc1ccccc1C#Cc1ccccc1,0
CC(=O)N1/C(=C/c2ccccc2O)C(=O)c2cc(Br)ccc21,7
Cc1ccc(-n2c(-c3ccncc3)n[nH]c2=S)cc1,7
CC(=O)c1ccc(NC(=O)c2ccc(COc3c(F)c(F)cc(F)c3F)cc2)cc1,5
COC(=O)c1cccc(-c2ccc(C=C3C(=O)OC(c4ccccc4)OC3=O)o2)c1 (configuration not stated),2
O=C(c1ccccc1)c1ccccc1Nc1nc(Cl)nc(Cl)n1,4
S=C(NCCc1ccccn1)c1ccccc1,6
CCCN1CCC(N2CCC(n3nccc3NC(=O)C(C)(C)C)CC2)CC1,-10
Cc1ccc(CNC(=O)CSc2nc3ccc(NC(=O)c4ccccc4C)cc3s2)cc1,7
COc1ccccc1-c1nnc(SCC(=O)NNC(=O)c2ccc(Cl)cc2)n1-c1ccccc1,2
O=C(COc1cc(Cl)ccc1Cl)N1CCC2(CC1)OCCO2,3
O=C(Nc1ccc(-c2cccc(F)c2)cc1)C1CCCN(CC2CC2)C1 (configuration not stated),1
Cc1ccc(-c2cc(=O)[nH]c(N3CCC(C)CC3)n2)cc1,0
CCNC(=O)N1CCC(n2cc(CN3CCCC(C)(CO)C3)nn2)CC1 (configuration not stated),6
O=C1NC(=Nc2ccc(F)cc2)S/C1=C\c1ccc(O)c(Br)c1,2
